In PubChem BioAssay AID624115 (Johns Hopkins Ion Channel Center, 2012):
In all, about 4,000 compounds went through this assay and about 350 (8.8%) were called active.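 How the source made its calls: active means calcium fluorescence ratio at least three times the spread of buffer wells, meaning a non-specific response in parental cells; inactive means the rest.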 Only a sample is shown.

experiment: nonspecific Ca2+ signal without MrgX1 expression – cell-based, Fluo-4 calcium flux, duplicate, agonist mode, counter-screen for MrgX1 agonist project, primary screen (AID 624115); details: parental HEK293, Fluo-4 calcium fluorescence (FDSS), at 10 µM; stronger effect = higher value

Compound | fluorescence ratio F(max-min)/F0
CCNC(=O)c1c(O)c2cccc3c2n(c1=O)CC3 | inactive
O=C(Nc1nc2c(F)cc(F)cc2s1)C1COc2ccccc2O1 (configuration not stated) | inactive
C=CCOc1cccc(C2C(C(=O)c3ccc(C)o3)=C(O)C(=O)N2c2nnc(C)s2)c1 (configuration not stated) | inactive
COc1ccc(OC)c(Nc2nc3ccccc3n3cnnc23)c1 | inactive
Cc1cc(=O)oc2cc(NC(=O)C3CC(=O)N(Cc4ccccc4)C3)ccc12 (configuration not stated) | inactive
O=C1CCCN1CCCNC(=S)Nc1ccc(F)c(Cl)c1 | inactive
CCOC(=O)c1cn(Cc2cccc(C)c2)nn1 | inactive
Cc1ccc(-n2cnc3ncnc(-c4ccccc4)c32)cc1 | inactive
N=C(N)SCc1cccc2ccccc12 | inactive
CCOC(=O)c1c(NC(=O)CSc2cn(CC)c3ccccc23)sc2c1CCC2 | inactive
Clc1ccc(C=NC23CN4CN(CN(C4)C2)C3)cc1 | inactive
Cc1cc(C)cc(NC(=S)NCCc2c[nH]c3ccccc23)c1 | inactive
COc1cc(C(F)(F)F)nc2c(Br)c(C(C)(C)C)nn12 | inactive
Cc1[nH][nH]c(=O)c1C(c1ccc(-c2ccc(Cl)cc2)o1)c1c(C)[nH][nH]c1=O | 48.2 (active)
CC(C)NC(=S)Nc1cccc2cnccc12 | inactive
O=C(COC(=O)C1CCN(S(=O)(=O)c2ccc3c(c2)OCCO3)CC1)Nc1ccccc1OC(F)F | inactive
CC(=O)Nc1ccc(OC(=O)COc2ccc(Br)cc2)cc1 | inactive
CCSc1nsc(NC(=O)Nc2cccc(C(C)=O)c2)n1 | inactive
COC(=O)c1c(NC(=O)c2c(Cl)cnn2C)sc(C)c1C | inactive
CCOc1ccc(C(=O)NC2CCN(S(=O)(=O)CC)CC2)cc1 | inactive
CCc1cc2c(SCC(=O)Nc3ncc(Cl)c(C)c3Cl)ncnc2s1 | inactive
Cc1ccc(N/C(N)=N/c2nc(C(F)(F)F)cc(C(F)(F)F)n2)cc1 | inactive
CCOC1CCCCC1NS(=O)(=O)c1ccc(Cl)cc1 (configuration not stated) | inactive
CC(=O)N(C)c1ccc(NC(=O)C(F)(F)F)cc1 | inactive

Compound | fluorescence ratio F(max-min)/F0
COc1ccc(OC)c(C(=O)c2ccc(Cl)cc2)c1 | inactive
CN(CC(=O)Nc1ccccc1Cl)C(=O)COc1cccc2c1OC(C)(C)C2 | inactive
O=C(Cn1c(-c2cncs2)nc2ccccc21)NC1CCCC1 | inactive
Cc1ccc2c(C)c(C(=O)N(C)CCC3CCCCO3)oc2c1C (configuration not stated) | inactive
Cc1cc(C)n(CCNC(=O)CC2C(=O)NCCN2Cc2ccc(C)o2)n1 (configuration not stated) | inactive
CN(C)CCn1c(=S)[nH]c2ccc(Cl)cc2c1=O | inactive
CC(=O)N(C1=C(Cl)C(=O)c2ccccc2C1=O)c1ccc(C(=O)O)cc1 | inactive
CCN(C(=O)CSc1nnc2ccccn12)C1CCS(=O)(=O)C1 (configuration not stated) | inactive
CCC1CCCCN1CCNC(=O)c1[nH]c(C)c(C(C)=O)c1C (configuration not stated) | inactive
Cc1nn(-c2ccccc2)c2c1C(c1ccc(F)cc1)C(C#N)=C(N)O2 (configuration not stated) | inactive
COc1ccc(C2SCCN2S(=O)(=O)c2ccccc2)cc1OC (configuration not stated) | inactive
COc1cccc(CCNC(=O)COc2cccc3c2OC(C)(C)C3)c1 | inactive
Brc1ccccc1C1Nc2cccc3cccc(c23)N1 | inactive
COc1ccccc1Oc1nc(-c2cccnc2)nc2ccccc12 | inactive
CCOC(=O)Cc1csc(SCc2cc(=O)oc3cc(O)ccc23)n1 | inactive
COc1ccc(C(=O)Nc2c(N)nc(SCC(=O)N3CCC(C)CC3)[nH]c2=O)cc1OC | inactive
CC1CCCCN1S(=O)(=O)c1ccc(C(=O)Nc2nnc(-c3cccs3)o2)cc1 (configuration not stated) | inactive
O=c1cc(CSc2ccccn2)nc(N2CCN(c3ccccc3)CC2)[nH]1 | inactive
Cc1nonc1C1CCCN1Cc1nc(-c2ccc(F)cc2F)oc1C (configuration not stated) | inactive
Cc1cccn2c(=O)c(/C=C3\SC(=S)N(CC(C)C)C3=O)c(NCCCOC(C)C)nc12 | inactive
Cc1c(C(=O)N2CCCc3ccccc32)sc2nc(-c3ccccc3)cn12 | inactive
O=C(c1ccc(O)cc1)c1ccc(C(=O)O)c(C(=O)O)c1 | inactive
O=C1CCCc2c1nc(-c1cccc(Cl)c1)n2O | inactive
Cc1ccc(-c2nn(C(C)(C)C)c3ncnc(N)c23)cc1 | inactive

Compound | fluorescence ratio F(max-min)/F0
O=C(c1cccc(S(=O)(=O)Nc2ccccc2Cl)c1)N1CCN(C(=O)c2ccco2)CC1 | inactive
COc1ccc2c(c1)OC(O)(C(F)(F)C(F)F)CC2=O (configuration not stated) | 87.4 (active)
COc1ccc(C(=O)CSc2n[nH]c(N)n2)cc1 | inactive
Cc1ccc(-n2[nH]c(C)c(/C=N/N3C(=O)c4cccc5cccc(c45)C3=O)c2=O)cc1 | 110 (active)
O=C(Nc1ccc(Br)cc1F)C1CC(=O)N(C2CCCCC2)C1 (configuration not stated) | inactive
O=C(COc1ccc(Cl)cc1)NC(=S)Nc1ccccc1N1CCOCC1 | inactive
COCC(C)NC(=O)c1ccc(Cl)c(Cl)c1 (configuration not stated) | inactive
COCCCNC(=O)C1CCN(c2ccc(N3CCOCC3)nn2)CC1 | inactive
C=CCNC(=O)c1cc(-c2ccccc2O)on1 | inactive
CCOC(=O)Nc1ccc2c(c1)N(C(=O)CCN1CCN(CCO)CC1)c1ccccc1CC2 | inactive
COc1ccc(Nc2nnc(C)c3ccccc23)cc1 | inactive
COc1ccc(S(=O)(=O)N2CCN(C(=O)NC3CCCCC3)CC2)cc1 | inactive
CC(Oc1ccc(F)cc1)C(=O)Nc1ccccc1C(=O)NC1CC1 (configuration not stated) | inactive
COc1ccc(Cc2nc(-c3ccccn3)no2)cc1OC | inactive
O=C(Nc1ccccc1Cl)N1CCN(c2ccc3nncn3n2)CC1 | inactive
O=C(Cc1ccccn1)c1ccc(O)cc1O | inactive
CCOC(=O)N1CCN(C(=O)COCc2cc(-c3ccc4c(c3)OCO4)on2)CC1 | inactive
Cc1onc(-c2ccccc2)c1C(=O)NNC(=S)NC(=O)c1ccc(F)cc1 | 123 (active)
COc1ccc(Nc2nc(-c3cccnc3)nc3ccccc23)cn1 | inactive
O=C(CN1CCN(c2ccccn2)CC1)NC1CCCCC1 | inactive
Cc1cccc(NC(=O)COc2ccccc2C)n1 | inactive
CCOc1ccc(NC(=O)CCNC(=O)c2ccc(Br)cc2)cc1 | inactive
Nc1ccc(Oc2ccc(Cl)cc2)cc1 | inactive
CC(=O)OC(C)C[N+](C)(C)C (configuration not stated) | 98.8 (active)
